According to the supplement of paper PMC6555819:

Assays:
Assay in all cases: PBM binding z-score (relative to random genomic background probes); higher = stronger binding; sequences stand for … in GC…GCGATTGACAGCGTAGAATGAAGG
[1] = system: FXR:RXRa (NR concentration 270 nM, RXRa partner concentration 90 nM)
Procedure, shortened: (§1)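 Binding buffer was PBS pH 7.4 with 2% milk, 0.02% Triton X-100, 1 mM DTT, 0.2 mg/mL BSA and 0.4 mg/ml salmon testes DNA. In it, ligand-free nuclear receptor dimers were incubated 1 h on custom Agilent 4×180K protein-binding microarrays carrying double-stranded probes. Antibodies against each partner (one per run) detected binding, and z-scores were calculated against random background probes after regression normalization of scanned fluorescence.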

[2] = system: LXRa:RXRa (NR concentration 270 nM, RXRa partner concentration 90 nM)
Procedure, shortened: as §1

[3] = system: LXRa homodimer (NR concentration 270 nM)
Procedure, shortened: as §1

[4] = system: LXRb:RXRa (NR concentration 270 nM, RXRa partner concentration 90 nM)
Procedure, shortened: as §1

[5] = system: LXRb homodimer (NR concentration 270 nM)
Procedure, shortened: as §1

[6] = system: PPARa:RXRa (NR concentration 270 nM, RXRa partner concentration 90 nM)
Procedure, shortened: as §1

[7] = system: PPARg:RXRa (NR concentration 180 nM, RXRa partner concentration 90 nM)
Procedure, shortened: as §1

[8] = system: PPARg:RXRa 270nM:90nM, anti-RXR (NR concentration 270 nM, RXRa partner concentration 90 nM)
Procedure, shortened: as §1

[9] = system: PPARg:RXRa 30nM:10nM, anti-RXR (NR concentration 30 nM, RXRa partner concentration 10 nM)
Procedure, shortened: as §1

[10] = system: PPARg:RXRa 90nM:30nM, anti-RXR (NR concentration 90 nM, RXRa partner concentration 30 nM)
Procedure, shortened: as §1

[11] = system: PPARg:RXRa DBDmut IVT, anti-RXR (DBD mutation: RXRa K156A/R161A, NR concentration 270 nM, RXRa partner concentration 90 nM)
Procedure, shortened: as §1

[12] = system: PPARg:RXRa IVT, anti-PPARg (NR concentration 270 nM, RXRa partner concentration 90 nM)
Procedure, shortened: as §1

[13] = system: PPARg DBDmut:RXRa IVT, anti-PPARg (DBD mutation: PPARg1 K132A/R137A, NR concentration 270 nM, RXRa partner concentration 90 nM)
Procedure, shortened: as §1

[14] = system: PPARg DBDmut IVT, anti-PPARg (DBD mutation: PPARg1 K132A/R137A, NR concentration 270 nM)
Procedure, shortened: as §1

[15] = system: PPARg homodimer (NR concentration 180 nM)
Procedure, shortened: as §1

[16] = system: PXR:RXRa (NR concentration 270 nM, RXRa partner concentration 90 nM)
Procedure, shortened: as §1

[17] = system: PXR homodimer (NR concentration 270 nM)
Procedure, shortened: as §1

[18] = system: RARa:RXR (NR concentration 270 nM, RXRa partner concentration 90 nM)
Procedure, shortened: as §1

[19] = system: RARa homodimer (NR concentration 270 nM)
Procedure, shortened: as §1

[20] = system: RARb:RXRa (NR concentration 270 nM, RXRa partner concentration 90 nM)
Procedure, shortened: as §1

Sequence	PBM binding z-score [1]	PBM binding z-score [2]	PBM binding z-score [3]	PBM binding z-score [4]	PBM binding z-score [5]	PBM binding z-score [6]	PBM binding z-score [7]	PBM binding z-score [8]	PBM binding z-score [9]	PBM binding z-score [10]	PBM binding z-score [11]	PBM binding z-score [12]	PBM binding z-score [13]	PBM binding z-score [14]	PBM binding z-score [15]	PBM binding z-score [16]	PBM binding z-score [17]	PBM binding z-score [18]	PBM binding z-score [19]	PBM binding z-score [20]
CCTACTGGGCCATTCAGAGGTCGTTGATCATATG	0.36	0.813	0.735	0.964	-0.712	1.97	0.916	1.26	-0.074	0.672	4.62	3.78	-0.302	0.289	0.217	1.55	0.112	1.27	-0.226	1.11
ATCTCTAGGTAACTAGTTCAGTGAAAGAGAGGAC	0.133	0.11	-0.0189	0.143	0.75	0.794	0.87	0.974	0.417	0.722	2.81	2.6	1.49	0.893	0.154	0.527	0.481	0.382	0.388	0.464
CCTACTGGGCCATTTAGAGGTCATTGATCATATG	2.82	4.87	8.57	3.98	0.803	3.78	2.24	3.15	0.977	2.11	3.95	4.32	0.156	0.0335	2.07	4.7	2.25	4.46	0.647	2.89
GATACATGGTCAAGGCCAGAGTACGCGTATTGAT	-0.39	-0.622	-0.276	-0.463	-0.821	-0.215	0.872	0.016	0.162	0.303	0.0376	0.621	-0.439	0.11	-0.243	-0.158	-0.13	-0.204	-0.125	1.25
GCGACAGGGGCAAAGCAGGTTACCATAAGGTTGG	0.475	1.06	-0.402	0.691	-0.988	1.41	0.589	0.106	-0.427	-0.446	0.177	0.684	-0.131	-0.736	0.212	0.934	-0.112	1.19	-0.459	1.47
TCTTGTAGATCAATAGCGGTTAAGAAAGTGCGCT	0.25	0.57	0.174	0.435	-0.253	0.5	-0.524	1.28	2.75	2.17	1.73	0.605	-0.463	0.835	0.226	0.449	0.123	0.439	0.667	-0.0234
TCTTGTAGATCCATAGAGGTTAAGAAAGTGCGCT	0.485	3.32	-0.138	1.43	0.453	1.16	-0.272	1.18	2.32	1.65	1.15	0.128	1.1	0.975	0.227	2.66	0.0814	1.35	0.858	0.837
CCGACTGGGCCAAGGTCATTGATCAGTCAAAGCA	2.94	2.76	0.884	2.65	-1.02	3.83	2.29	3	0.61	2.11	2.08	2.75	-1.14	-0.87	2.42	3.48	0.921	3.76	0.257	3.26
AGAACGAGGGCTCGCTGAGTTGATAGCAGAGTAG	-0.628	-0.88	-0.835	-0.918	-1.31	-0.747	0.239	-0.824	-0.528	-0.552	-0.0756	-0.495	-1.3	-0.699	-0.792	-0.724	-0.639	-0.678	-1.21	-0.365
CCTCGGAGGACAACAGGAGGTCAGACCTGCCAGA	0.836	2.12	2.37	1.52	-0.492	1.96	0.605	0.0936	-0.634	-0.359	0.294	0.546	-0.564	-0.997	1.43	2.11	0.241	2.19	0.183	2.89
ACTATTAGTTGAGACGAGGGCAACCGTTAGGTTG	0.584	0.15	0.0603	-0.161	0.0285	0.115	0.198	-0.206	-0.415	-0.374	0.0606	0.467	0.0213	0.173	0.552	1.36	0.226	0.588	-0.132	1.1
TCTAGCAGGCCAGAGGGGCACTCAAGAGGTACGG	-0.239	-0.393	-0.689	-0.334	-0.644	0.22	0.662	1.41	1.64	1.51	0.959	-0.0435	-0.531	-0.834	-0.877	-0.511	-0.673	-0.329	-0.905	0.329
GCAGTCAGGTGAAACGCAGGTAACTCAGGGTGGC	0.205	-0.0689	-0.816	-0.344	-1.08	0.614	0.152	0.222	-0.525	0.166	1.84	0.996	-0.763	-0.908	-0.83	-0.443	-0.701	0.159	-1.13	1.03
GGAACGAGGGCAAGTTGATAGCCGAGTTTGATGG	0.943	0.357	-0.311	0.355	-0.62	1.94	0.924	1.09	-0.224	0.405	3.6	2.74	-0.528	-0.707	0.106	0.822	0.247	0.442	-0.485	2.88
ATACCAAGGTGATCGTAAGGTCGTTGATACTAAC	2.06	1.46	0.729	1.42	-0.157	1.71	0.613	0.737	0.111	0.398	0.558	1.51	0.685	0.646	0.753	2.81	1.42	2.19	0.841	1.55
TAACCAAGGTGAAGGTCGTTGATCCCTCTGTAGA	2.07	2.07	0.0328	1.66	-0.394	2.58	3.03	3.53	2.15	4.01	1.46	2.78	-0.196	-0.741	0.785	1.48	0.489	1.92	-0.478	2.12
CCTACTGGGCCAAACAGGTCATTGATGCCGATAA	0.606	0.905	0.657	1.55	-0.709	2.56	1.79	2.18	0.412	1.43	4.31	3.92	0.0161	-0.301	1.42	1.37	0.801	1.71	0.102	1.68
CCTACTGGGCCATCAGGTAATTGATATCAACGTT	-0.165	-0.235	-0.14	-0.089	-0.373	0.452	1.15	1.85	0.313	1.17	4.07	4.05	-0.379	0.313	0.173	-0.337	-0.167	-0.328	-0.0481	0.0726
ACTATTAGTTGACTTCGGGCAACCGATACGACGC	0.0947	0.0355	0.567	0.0208	0.752	-0.237	0.757	0.358	0.0391	0.162	-0.0241	0.38	0.985	0.939	0.728	0.138	0.00546	0.411	0.245	0.417
TCTAGTTGGTCACGGAGCTCACACACGACGGGTA	0.213	0.0936	-0.438	0.0145	-0.134	0.663	0.998	1.56	2.94	2.33	2.15	2.2	0.346	0.786	0.57	0.334	-0.237	0.366	0.0423	1.5
TCTGCTAGGTCAACGATGGTCGGCTAATCTGCTA	3.06	2.14	-0.28	1.11	-0.00978	2.9	2.1	3.01	1.81	2.42	4.31	4.05	0.027	-0.0502	0.168	1.22	-0.84	2.02	-1.21	3.97
TCTGCTAGGTCAACGATGTTCAGCTAATCTGCTA	3	2.22	-0.237	1.39	-0.31	3.1	2.54	3.01	2.01	2.42	4.36	4.43	0.0539	0.546	0.745	1.4	-0.689	2	-0.343	4.15
GGAACGAGGGCATTCGTGTTGATAGCATGGCGAT	0.778	0.372	-0.449	0.152	-0.674	1.39	0.763	0.768	-0.395	0.413	3.27	2.25	-0.566	-0.299	0.242	0.774	0.237	0.37	-0.471	1.62
TCATATAGGTAATACAGGTGAAAGACGGCATCTA	1.16	1.28	0.842	0.947	0.0154	1.94	1.92	2.73	4.26	3.41	4.17	3.37	1.39	1.69	1.42	0.845	0.764	1.34	1.85	0.786
GCTGCTAGGTCACCTGATGGTCAGCTAAAGCTCG	3.25	2.4	-0.338	1.66	-0.22	3.22	2.21	2.86	0.569	1.95	4.7	4.09	0.447	0.446	1.57	1.2	-0.963	2.67	-0.925	3.86
TCTAGTTGGTCACGTAGGTCACACACGACGGGTA	2.06	1.85	1.01	2	0.514	2.78	2.17	3.05	3.43	3.35	2.33	3.55	1.17	0.772	2.46	2.27	0.538	2.84	0.979	3.26
ATCTCTAGGTAAAAGTTCCGTGAATCCCGAGGAT	0.485	0.395	-0.0221	-0.0121	0.845	1.5	2.36	4.22	2.6	3.7	2.32	1.72	0.769	1.67	0.967	-0.0655	0.269	0.0824	0.505	0.237
TCTGCCAGGTCAGTTGGTCAGCTAACGAGCTGCC	1.42	0.919	-0.414	0.653	0.604	1.61	-0.0729	1.28	1.13	0.918	1.26	1.9	-0.28	0.0313	0.213	0.349	-0.79	0.976	-1.08	3.29
